Results filed as inconclusive are left out. A call without a number means that no potency is given here. Active and inactive are the calls of the source. Calls follow the shape of the dose curve; as a rule, active = well fitted inhibition curve with a large enough effect; inconclusive = small, poorly fitted or top-dose-only effect; inactive = no such curve, though single readings can be large or run the other way.
Potency is read from the fitted curve at half-maximal effect.

For this test, the target named is Glutaminase kidney isoform, mitochondrial (Homo sapiens) (UniProt O94925). Nature of the test: qHTS for Inhibitors of Glutaminase (GLS): LOPAC Validation (AID 624146). Also: nearly all actives have a fitted effect of over 60% in size. The note with it: glutaminase enzyme activity inhibition; series mostly up to 46.1 µM. From the text: Glutaminase (GLS) catalyzes the hydrolysis of glutamine into glutamate and ammonia. It plays a critical role in glutaminolysis, which is an important energy source for proliferating cells. It was shown that c-Myc, an oncogenic transcription factor known to regulate microRNAs and to stimulate cell proliferation, increases glutamine metabolism by stimulating the expression of GLS via direct suppression of miR23a and miR23b.
Glutaminase kidney isoform, mitochondrial (Homo sapiens), sequence (O94925 whole entry, looked up, canonical isoform): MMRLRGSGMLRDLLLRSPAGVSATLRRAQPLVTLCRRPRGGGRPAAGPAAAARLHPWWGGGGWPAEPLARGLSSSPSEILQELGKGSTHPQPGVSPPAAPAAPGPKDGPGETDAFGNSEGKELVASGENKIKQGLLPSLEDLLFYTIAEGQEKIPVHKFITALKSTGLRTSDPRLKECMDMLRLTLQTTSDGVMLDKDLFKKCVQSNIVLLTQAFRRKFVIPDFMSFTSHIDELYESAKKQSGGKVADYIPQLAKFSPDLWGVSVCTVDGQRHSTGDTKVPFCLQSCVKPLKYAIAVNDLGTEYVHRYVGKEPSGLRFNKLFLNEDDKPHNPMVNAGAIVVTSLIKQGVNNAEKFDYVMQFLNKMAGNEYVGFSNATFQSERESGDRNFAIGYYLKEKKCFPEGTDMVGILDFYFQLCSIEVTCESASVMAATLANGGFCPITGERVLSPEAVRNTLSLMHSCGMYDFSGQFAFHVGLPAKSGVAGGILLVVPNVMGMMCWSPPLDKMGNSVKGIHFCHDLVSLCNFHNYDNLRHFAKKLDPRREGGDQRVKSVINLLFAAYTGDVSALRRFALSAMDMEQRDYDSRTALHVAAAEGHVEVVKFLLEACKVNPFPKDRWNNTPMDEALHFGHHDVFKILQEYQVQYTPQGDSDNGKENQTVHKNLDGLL
GLS is also thought to play a pathogenic role on HAD using a human HIV-1 infected macrophage system. […] GLS inhibition limits glutamate release and provides neuroprotection against HIV-1 infected macrophages.
The overall goal of this project is to identify small molecule inhibitors of GLS through quantitative high throughput screening (qHTS) of the MLSMR. A validated potent and selective inhibitor can be used as a tool molecule to further study the pharmacology of its target as well as explore its potential therapeutic application in cancer and inflammatory neurological disorders, such as HIV1-associated dementia (HAD) and multiple sclerosis.
NIH Chemical Genomics Center [NCGC]
NIH Molecular Libraries Probe Centers Network [MLPCN]
Assay Submitter (PI): Barbara S. Slusher, Johns Hopkins University
Three 3 uL of hKGA is dispensed into black well 1536-well plates in 45 mM KH2PO4 (pH 8.2), 0.02% Tween-20. Then 23 nL of compounds are added through pin tool transfer. To this, 1 uL of 1mM L-Glutamine and 1 uL of a solution of L-Glutamateoxidase, HRP, Amplex red are added. Plate is centrifuged for 25 sec before an initial fluorescence read is obtained on the ViewLux, after 30 min of RT incubation, the final read is taken on the ViewLux.
For orientation: Quantitative high-throughput screening tests each substance at several concentrations.
In the case of `O=c1ccc2c(OCCCCc3ccccc3)c3ccoc3cc2o1`, the Potency result is “inactive”.

As to `O=C1Nc2ccc(I)cc2/C1=C/c1cc(Br)c(O)c(Br)c1`, the Potency entry is “inactive”.

On to `O=C(O)C1=CCCNC1`, for which the Potency entry is “inactive”.

Turning to `CCN(c1nc(N)c(C(=O)N=C(N)N)nc1Cl)C(C)C`, the Potency entry is “inactive”.

As to `CC(N)(Cc1ccc(O)c(O)c1)C(=O)O` (stereo not given), the Potency entry was “inactive”.

Turning to `CNc1ncnc2c1ncn2[C@H]1C[C@H](OP(=O)(O)O)[C@@H](COP(=O)(O)O)O1`, the Potency result is “inactive”.

As for `CCCn1c(=O)c2c(ncn2C)n(CCC)c1=O`, the Potency entry is “inactive”.

Consider `CC(N)(C(=O)O)c1ccc(C(=O)O)cc1` (stereo not given), for which the Potency entry is “inactive”.

Take `Fc1ccc(CN(C2=NCCN2)c2c(Cl)cccc2Cl)cc1`: the Potency result was “inactive”.

As to `CNCCc1cnc(CCC(c2ccccc2)c2ccccc2)[nH]1`, the Potency entry was “inactive”.

For the molecule `O=c1onc2n1-c1cc(Br)ccc1OC2`, the Potency result was “inactive”.

`NC(N)=N[C@@H](CCC(=O)O)C(=O)O`: the Potency entry is “inactive”.

`CCCCCCCCCC[Si](C)(C)CCC(=O)NC(Cc1ccc(C)cc1)c1ccccc1` (stereo not given): the Potency result was “inactive”.

For `CCCc1c(OCCCOc2ccc(OCC(=O)O)cc2)ccc(C(C)=O)c1O`, the Potency result is “inactive”.

For the molecule `c1ccc(CN2CCC3(CCCc4ccccc43)CC2)cc1`, the Potency result is “inactive”.

`C=C1C(=O)O[C@@H]2[C@H]3O[C@]3(C)CCC=C(C)CC[C@@H]12`: the Potency entry is “inactive”.

For the molecule `COc1cc(CC(=O)O)ccc1O`, the Potency is 2.82 µM (active).

Regarding `NCCCCN=C(N)N`, the Potency entry was “inactive”.

For the molecule `Oc1ccc(Cn2cc[nH]c2=S)cc1`, the Potency entry is “inactive”.

Regarding `CCCn1c(=O)c2[nH]c(-c3ccc(S(=O)(=O)O)cc3)nc2n(CCC)c1=O`, the Potency entry is “inactive”.

As for `Oc1cc2c(cc1O)C(c1ccccc1)CNCC2` (stereo not given), the Potency is 0.631 µM (active).

For `NCC(O)c1ccc(O)c(O)c1` (stereo not given), the Potency result was “inactive”.

Consider `CC(C)Cn1c(=O)n(C)c(=O)c2[nH]cnc21`, for which the Potency entry is “inactive”.

On to `OC[C@H]1O[C@@H](n2cnc3cncnc32)[C@H](O)[C@@H]1O`, for which the Potency result was “inactive”.

For the molecule `COc1cc2c(CCNC(C)=O)c[nH]c2cc1O`, the Potency is 2 µM (active).

With `C[C@]12C=CC(=O)C=C1CC[C@@H]1C2=CC[C@]2(C)[C@@H](C(=O)CN3CCN(c4cc(N5CCCC5)nc(N5CCCC5)n4)CC3)CC[C@@H]12`, the Potency entry is “inactive”.

In the case of `O=C(c1ccc2c(c1)OCCO2)N1CCCCC1`, the Potency entry is “inactive”.

As to `CN(CC[C@@H](Oc1ccc(C(F)(F)F)cc1)c1ccccc1)CC(=O)O`, the Potency result is “inactive”.

In the case of `CCSC(=N)N`, the Potency result is “inactive”.

With `CSC(N)=NCCC[C@H](N)C(=O)O`, the Potency result was “inactive”.

As for `CC(=O)N[C@@H](Cc1c[nH]c2ccccc12)C(=O)OCc1cc(C(F)(F)F)cc(C(F)(F)F)c1`, the Potency result was “inactive”.

On to `c1ccc2c(c1)CC(N1CCN(c3cccc4c3OCCO4)CC1)C2`, for which the Potency result is “inactive”.

As to `O=C1C2C=CC=CC2=NC(=S)N1CCN1CCC(=C(c2ccc(F)cc2)c2ccc(F)cc2)CC1` (stereo not given), the Potency result is “inactive”.

As for `CCCCCCCCCCC(C)(C)C(=O)Nc1c(OC)cc(OC)cc1OC`, the Potency result was “inactive”.

Turning to `CC(=O)O[C@H]1CC2(C)[C@@H](C[C@@H](O)[C@H]3[C@@]4(C)CC[C@@H](O)[C@@H](C)[C@@H]4CC[C@@]32C)C1=C(CCC=C(C)C)C(=O)O` (stereo not given in full), the Potency entry was “inactive”.

For `CC(O)C(O)[C@H]1CNc2nc(N)[nH]c(=O)c2N1` (stereo not given in full), the Potency entry is “inactive”.

Regarding `COc1cc(N)c(Cl)cc1C(=O)OCCN1CCCCC1`, the Potency entry was “inactive”.

Consider `Nc1ncnc2c1ncn2C1CCCC1`, for which the Potency entry is “inactive”.

Take `C[C@H]1CC2C3CCC4=CC(=O)C=C[C@]4(C)[C@@]3(Cl)[C@@H](O)C[C@]2(C)[C@@]1(O)C(=O)CO` (stereo not given in full): the Potency entry was “inactive”.

Take `NOCC(=O)O`: the Potency entry is “inactive”.

The values above are taken from PubChem BioAssay (NCATS).
